In the supplement of paper PMC6411743:
± gives the standard deviation of the averaged measurements. Of roughly 6,500 targets only a part is listed; those with the largest changes were picked by preference.

Compound: Nc1ncnc2c1ncn2[C@@H]1O[C@H](COP(=O)(O)OP(=O)(O)OP(=O)(O)O)[C@@H](O)[C@H]1O [adenosine triphosphate]
Test: NP40-soluble protein abundance relative to vehicle (solubility fold change) (ratio); higher = more soluble protein in presence of ATP
Procedure, shortened: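 In three independent experiments, Jurkat crude lysate made by Dounce homogenisation was treated for 10 min at room temperature and then 3 min at 37 °C with eight concentrations ranging from 0.1 to 10 mM. It was then solubilised with 0.8% NP40 plus benzonase for 60 min at 4 °C and ultracentrifuged. The supernatant was TMT-labelled for LC-MS/MS, and each value is the fold change against the detergent-processed vehicle for the same replicate, using vsn-normalised intensities.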

Sequence of UniProt P60228 (P60228 whole entry): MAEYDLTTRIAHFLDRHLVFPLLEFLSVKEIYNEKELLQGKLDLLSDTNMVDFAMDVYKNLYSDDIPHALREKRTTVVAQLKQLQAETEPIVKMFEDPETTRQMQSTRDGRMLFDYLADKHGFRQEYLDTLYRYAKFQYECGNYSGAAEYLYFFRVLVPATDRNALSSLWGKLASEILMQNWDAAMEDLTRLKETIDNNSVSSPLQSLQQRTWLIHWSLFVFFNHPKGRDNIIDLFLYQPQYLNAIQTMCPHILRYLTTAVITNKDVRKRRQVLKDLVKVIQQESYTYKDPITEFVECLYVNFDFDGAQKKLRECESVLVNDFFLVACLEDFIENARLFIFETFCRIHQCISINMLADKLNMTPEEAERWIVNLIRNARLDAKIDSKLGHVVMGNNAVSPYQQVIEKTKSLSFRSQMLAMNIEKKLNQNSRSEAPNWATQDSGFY
Sequence of UniProt P20933 (P20933 whole entry): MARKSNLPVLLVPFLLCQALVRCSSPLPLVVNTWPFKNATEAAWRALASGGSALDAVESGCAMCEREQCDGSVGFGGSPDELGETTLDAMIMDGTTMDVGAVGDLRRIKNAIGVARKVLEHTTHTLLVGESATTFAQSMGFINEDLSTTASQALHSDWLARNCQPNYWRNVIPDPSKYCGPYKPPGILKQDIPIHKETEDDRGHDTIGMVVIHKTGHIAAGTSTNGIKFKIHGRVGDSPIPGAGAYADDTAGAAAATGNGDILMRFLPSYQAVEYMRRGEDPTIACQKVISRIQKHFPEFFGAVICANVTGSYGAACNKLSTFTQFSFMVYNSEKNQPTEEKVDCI
Sequence of UniProt P51114 (P51114 whole entry): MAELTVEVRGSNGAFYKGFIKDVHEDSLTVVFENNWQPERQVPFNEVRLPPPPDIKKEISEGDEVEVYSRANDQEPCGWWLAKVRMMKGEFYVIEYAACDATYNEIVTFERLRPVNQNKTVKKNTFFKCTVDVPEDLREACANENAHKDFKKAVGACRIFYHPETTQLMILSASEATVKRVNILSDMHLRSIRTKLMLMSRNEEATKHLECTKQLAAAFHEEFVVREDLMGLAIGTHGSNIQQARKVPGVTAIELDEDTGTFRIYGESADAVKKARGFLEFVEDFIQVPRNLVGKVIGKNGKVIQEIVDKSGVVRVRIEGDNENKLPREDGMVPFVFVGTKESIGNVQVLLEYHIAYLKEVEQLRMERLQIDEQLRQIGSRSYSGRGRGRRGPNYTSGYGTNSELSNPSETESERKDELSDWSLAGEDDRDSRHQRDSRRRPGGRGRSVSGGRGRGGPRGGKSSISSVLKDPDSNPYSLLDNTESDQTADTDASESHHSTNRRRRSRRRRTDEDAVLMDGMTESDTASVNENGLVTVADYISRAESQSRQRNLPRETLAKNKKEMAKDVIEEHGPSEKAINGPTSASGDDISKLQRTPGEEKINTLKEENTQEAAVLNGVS
Sequence of UniProt O94886 (O94886 whole entry): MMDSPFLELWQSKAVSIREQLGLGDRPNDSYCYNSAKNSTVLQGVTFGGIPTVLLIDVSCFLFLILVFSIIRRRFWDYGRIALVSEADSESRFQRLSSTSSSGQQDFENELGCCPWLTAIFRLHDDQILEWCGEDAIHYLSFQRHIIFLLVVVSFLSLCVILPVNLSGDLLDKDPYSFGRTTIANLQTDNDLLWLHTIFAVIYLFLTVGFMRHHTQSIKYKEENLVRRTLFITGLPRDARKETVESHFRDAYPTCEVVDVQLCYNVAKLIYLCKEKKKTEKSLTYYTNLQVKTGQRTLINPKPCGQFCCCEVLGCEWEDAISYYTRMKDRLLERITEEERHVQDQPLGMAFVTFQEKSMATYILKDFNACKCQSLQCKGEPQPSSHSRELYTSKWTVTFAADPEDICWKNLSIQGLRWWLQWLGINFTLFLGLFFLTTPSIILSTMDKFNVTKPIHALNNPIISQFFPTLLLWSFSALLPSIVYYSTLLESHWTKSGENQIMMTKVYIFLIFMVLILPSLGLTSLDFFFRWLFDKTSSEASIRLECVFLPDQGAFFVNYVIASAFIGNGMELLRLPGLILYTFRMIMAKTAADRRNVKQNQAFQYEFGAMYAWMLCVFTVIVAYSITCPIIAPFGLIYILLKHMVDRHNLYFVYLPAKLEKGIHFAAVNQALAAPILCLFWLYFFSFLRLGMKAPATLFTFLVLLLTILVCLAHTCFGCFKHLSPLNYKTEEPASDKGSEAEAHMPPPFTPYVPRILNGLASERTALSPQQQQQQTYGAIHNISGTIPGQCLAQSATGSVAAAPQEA
Sequence of UniProt P67775 (P67775 whole entry): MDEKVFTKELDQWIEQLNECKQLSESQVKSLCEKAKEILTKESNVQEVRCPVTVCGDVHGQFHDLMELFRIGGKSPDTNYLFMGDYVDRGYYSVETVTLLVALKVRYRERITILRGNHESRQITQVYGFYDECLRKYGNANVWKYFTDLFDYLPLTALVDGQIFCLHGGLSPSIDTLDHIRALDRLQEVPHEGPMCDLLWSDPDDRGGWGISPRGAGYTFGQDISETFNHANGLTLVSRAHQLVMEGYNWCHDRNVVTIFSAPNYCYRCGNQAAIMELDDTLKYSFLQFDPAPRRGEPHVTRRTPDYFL
Sequence of UniProt P49748 (P49748 whole entry): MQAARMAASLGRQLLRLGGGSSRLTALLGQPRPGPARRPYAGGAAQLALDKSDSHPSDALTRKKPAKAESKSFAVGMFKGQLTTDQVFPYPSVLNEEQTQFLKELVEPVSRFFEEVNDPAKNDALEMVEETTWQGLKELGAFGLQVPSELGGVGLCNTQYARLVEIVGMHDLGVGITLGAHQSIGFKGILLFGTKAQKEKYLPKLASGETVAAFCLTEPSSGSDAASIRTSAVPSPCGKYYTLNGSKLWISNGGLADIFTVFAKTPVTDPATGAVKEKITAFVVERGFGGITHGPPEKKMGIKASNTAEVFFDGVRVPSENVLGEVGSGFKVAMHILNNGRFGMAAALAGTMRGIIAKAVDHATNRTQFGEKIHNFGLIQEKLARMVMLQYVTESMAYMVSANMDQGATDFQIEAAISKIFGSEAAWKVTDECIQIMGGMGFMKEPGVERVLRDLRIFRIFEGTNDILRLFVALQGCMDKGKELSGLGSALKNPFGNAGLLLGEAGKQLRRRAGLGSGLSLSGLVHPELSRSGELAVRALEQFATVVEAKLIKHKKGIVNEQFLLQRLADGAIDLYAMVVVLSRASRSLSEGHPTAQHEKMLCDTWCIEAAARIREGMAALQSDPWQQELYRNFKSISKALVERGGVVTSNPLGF
Sequence of UniProt P49761 (P49761 whole entry, looked up): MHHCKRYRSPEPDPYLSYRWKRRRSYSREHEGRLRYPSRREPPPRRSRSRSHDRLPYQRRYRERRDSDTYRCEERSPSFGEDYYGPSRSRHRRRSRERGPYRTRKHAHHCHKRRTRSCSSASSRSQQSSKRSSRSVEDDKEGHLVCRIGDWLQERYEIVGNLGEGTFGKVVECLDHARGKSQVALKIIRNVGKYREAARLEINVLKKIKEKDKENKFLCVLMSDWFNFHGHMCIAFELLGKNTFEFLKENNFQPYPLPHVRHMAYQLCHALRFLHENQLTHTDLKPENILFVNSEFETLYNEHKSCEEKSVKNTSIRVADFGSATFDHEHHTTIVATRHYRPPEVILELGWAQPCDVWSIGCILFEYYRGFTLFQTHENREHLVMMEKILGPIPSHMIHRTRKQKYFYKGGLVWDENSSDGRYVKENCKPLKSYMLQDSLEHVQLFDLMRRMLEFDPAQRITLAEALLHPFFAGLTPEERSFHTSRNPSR
Sequence of UniProt P50402 (P50402 whole entry): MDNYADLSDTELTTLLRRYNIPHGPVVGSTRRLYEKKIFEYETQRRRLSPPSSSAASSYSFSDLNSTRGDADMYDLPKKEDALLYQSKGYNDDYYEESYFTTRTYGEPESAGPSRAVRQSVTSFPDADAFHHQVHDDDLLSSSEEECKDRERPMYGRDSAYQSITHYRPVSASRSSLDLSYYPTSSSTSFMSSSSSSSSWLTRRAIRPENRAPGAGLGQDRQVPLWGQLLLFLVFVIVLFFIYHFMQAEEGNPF
Sequence of UniProt P23246 (P23246 whole entry): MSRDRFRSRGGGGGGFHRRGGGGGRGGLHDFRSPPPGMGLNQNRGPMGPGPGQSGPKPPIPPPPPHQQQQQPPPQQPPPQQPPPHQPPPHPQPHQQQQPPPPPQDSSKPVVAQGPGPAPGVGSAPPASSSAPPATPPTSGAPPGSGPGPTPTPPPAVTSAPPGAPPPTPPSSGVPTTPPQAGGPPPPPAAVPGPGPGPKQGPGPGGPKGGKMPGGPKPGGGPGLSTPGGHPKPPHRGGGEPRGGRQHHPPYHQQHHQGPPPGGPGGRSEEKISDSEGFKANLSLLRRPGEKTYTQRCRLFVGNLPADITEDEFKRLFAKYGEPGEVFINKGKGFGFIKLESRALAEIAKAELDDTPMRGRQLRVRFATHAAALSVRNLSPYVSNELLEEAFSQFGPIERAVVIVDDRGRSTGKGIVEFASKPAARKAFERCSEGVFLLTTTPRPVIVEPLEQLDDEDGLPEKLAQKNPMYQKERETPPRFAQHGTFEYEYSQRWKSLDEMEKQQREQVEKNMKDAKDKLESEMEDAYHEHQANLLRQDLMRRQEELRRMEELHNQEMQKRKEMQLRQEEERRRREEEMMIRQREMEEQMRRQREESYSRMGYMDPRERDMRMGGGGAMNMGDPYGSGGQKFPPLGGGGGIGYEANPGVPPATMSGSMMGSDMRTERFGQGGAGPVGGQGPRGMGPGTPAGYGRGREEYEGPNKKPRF
Sequence of UniProt P62937 (P62937 whole entry, looked up): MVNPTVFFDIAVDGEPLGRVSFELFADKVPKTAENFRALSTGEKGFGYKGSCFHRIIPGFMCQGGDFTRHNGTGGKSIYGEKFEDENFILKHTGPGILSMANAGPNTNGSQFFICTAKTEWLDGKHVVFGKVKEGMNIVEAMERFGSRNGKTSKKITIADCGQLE
Sequence of UniProt P10606 (P10606 whole entry): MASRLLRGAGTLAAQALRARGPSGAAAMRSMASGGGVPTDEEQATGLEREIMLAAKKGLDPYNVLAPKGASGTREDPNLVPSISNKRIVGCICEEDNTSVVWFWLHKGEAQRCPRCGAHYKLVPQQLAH

Target	NP40-soluble protein abundance (concentration: 1mM)	NP40-soluble protein abundance (concentration: 2mM)	NP40-soluble protein abundance (concentration: 4mM)	NP40-soluble protein abundance (concentration: 6mM)	NP40-soluble protein abundance (concentration: 8mM)	NP40-soluble protein abundance (concentration: 10mM)
EMD (UniProt P50402)	1.13 ± 0.096	1.16 ± 0.1	1.14 ± 0.11	1.11 ± 0.1	1.12 ± 0.086	1.15 ± 0.05
LSM11 (UniProt P83369)	1.32 ± 0.26	1.26 ± 0.15	1.4 ± 0.17	1.62 ± 0.32	1.46 ± 0.2	1.69 ± 0.4
UniProt P62937|P62937-2	0.914 ± 0.063	1.02 ± 0.05	0.894 ± 0.091	0.992 ± 0.084	0.882 ± 0.11	0.962 ± 0.056
UniProt P49354|H0YCW1	1.05 ± 0.088	1.01 ± 0.059	1.03 ± 0.053	0.955 ± 0.12	1.04 ± 0.076	0.996 ± 0.062
AP3M2 (UniProt P53677)	1.09 ± 0.019	1.08 ± 0.016	1.13 ± 0.043	1.02 ± 0.047	1.06 ± 0.051	1.08 ± 0.069
PPP2CA (UniProt P67775)	0.959 ± 0.061	0.925 ± 0.0053	0.908 ± 0.021	0.962 ± 0.033	0.9033 ± 0.007	0.9 ± 0.085
RHOA (UniProt P61586)	0.996 ± 0.14	1.01 ± 0.078	0.968 ± 0.06	1.09 ± 0.069	0.939 ± 0.023	0.944 ± 0.027
ACSL3 (UniProt O95573)	1.02 ± 0.05	1.05 ± 0.028	1.03 ± 0.036	1 ± 0.11	1.03 ± 0.041	1.01 ± 0.031
UniProt Q02078-2|Q02078-6	0.954 ± 0.086	0.939 ± 0.046	0.936 ± 0.065	0.926 ± 0.036	0.907 ± 0.032	0.949 ± 0.048
HMGN2 (UniProt P05204)	1.06 ± 0.36	1.27 ± 0.42	1.29 ± 0.44	1.67 ± 0.9	1.55 ± 0.41	2.08 ± 1.5
CTBS (UniProt Q01459)	0.951 ± 0.04	0.98 ± 0.028	0.939 ± 0.038	0.957 ± 0.038	0.932 ± 0.032	0.955 ± 0.013
UniProt Q03933-2|Q03933	0.912 ± 0.029	1.05 ± 0.065	1.05 ± 0.2	1.09 ± 0.17	1.04 ± 0.048	1.01 ± 0.051
ARL3 (UniProt P36405)	0.978 ± 0.0088	0.944 ± 0.057	0.937 ± 0.057	0.926 ± 0.066	0.945 ± 0.037	0.946 ± 0.049
UniProt P51114|P51114-2	1.644 ± 0.0088	1.79 ± 0.041	2.03 ± 0.048	2.17 ± 0.11	2.32 ± 0.039	2.4 ± 0.045
TMEM63A (UniProt O94886)	0.9962 ± 0.0062	1.016 ± 0.004	1.01 ± 0.023	1.0012 ± 0.00078	0.961 ± 0.024	0.979 ± 0.01
PFN1 (UniProt P07737)	0.941 ± 0.059	0.934 ± 0.049	0.918 ± 0.027	0.92 ± 0.059	0.891 ± 0.015	0.911 ± 0.034
P0DN76|Q01081|Q01081-2 (UniProt Q01081+P0DN76)	2.11 ± 0.23	2.14 ± 0.2	2.22 ± 0.17	2.36 ± 0.16	2.27 ± 0.11	2.24 ± 0.17
XRCC5 (UniProt P13010)	1.04 ± 0.055	1.01 ± 0.051	0.996 ± 0.039	0.961 ± 0.076	1 ± 0.024	0.993 ± 0.057

Target	NP40-soluble protein abundance (concentration: 1mM)	NP40-soluble protein abundance (concentration: 2mM)	NP40-soluble protein abundance (concentration: 4mM)	NP40-soluble protein abundance (concentration: 6mM)	NP40-soluble protein abundance (concentration: 8mM)	NP40-soluble protein abundance (concentration: 10mM)
UniProt P13674|P13674-2	1.01 ± 0.0016	1.01 ± 0.022	0.994 ± 0.027	1.03 ± 0.054	1.01 ± 0.034	1.04 ± 0.045
SAP30 (UniProt O75446)	0.93 ± 0.092	0.952 ± 0.092	0.907 ± 0.073	0.971 ± 0.15	0.96 ± 0.044	0.915 ± 0.13
SPN (UniProt P16150)	0.828 ± 0.17	0.803 ± 0.16	0.812 ± 0.13	0.835 ± 0.14	0.765 ± 0.094	0.71 ± 0.2
UniProt P62854	0.92 ± 0.095	0.912 ± 0.11	0.911 ± 0.18	0.809 ± 0.13	0.745 ± 0.099	0.843 ± 0.13
GALK2 (UniProt Q01415)	0.938 ± 0.068	0.975 ± 0.073	0.985 ± 0.012	0.86 ± 0.12	0.956 ± 0.066	0.968 ± 0.037
SFPQ (UniProt P23246)	1.125 ± 0.0082	1.302 ± 0.0053	1.67 ± 0.042	1.72 ± 0.18	1.81 ± 0.11	1.68 ± 0.17
UniProt P63218	0.812 ± 0.15	0.735 ± 0.17	0.799 ± 0.22	0.72 ± 0.12	0.77 ± 0.16	0.678 ± 0.18
AGA (UniProt P20933)	0.925 ± 0.059	0.964 ± 0.07	0.978 ± 0.079	0.94 ± 0.081	0.914 ± 0.064	0.876 ± 0.071
ARF3 (UniProt P61204)	1.05 ± 0.21	1.01 ± 0.17	1.04 ± 0.13	0.961 ± 0.23	1.05 ± 0.073	0.996 ± 0.08
UniProt P49748|P49748-3	0.997 ± 0.081	0.989 ± 0.064	0.983 ± 0.027	0.934 ± 0.083	0.986 ± 0.015	0.973 ± 0.045
UniProt P18583|P18583-5|P18583-7|P18583-9	1.28 ± 0.057	1.3 ± 0.075	1.36 ± 0.099	1.49 ± 0.14	1.45 ± 0.095	1.55 ± 0.13
IGHMBP2 (UniProt P38935)	1.41 ± 0.11	1.59 ± 0.088	1.84 ± 0.09	2.01 ± 0.13	2.19 ± 0.2	2.4 ± 0.14
COX5B (UniProt P10606)	0.9588 ± 0.0074	0.963 ± 0.013	0.966 ± 0.032	1.01 ± 0.028	0.936 ± 0.055	0.929 ± 0.012
MRPS25 (UniProt P82663)	0.942 ± 0.092	0.951 ± 0.066	0.96 ± 0.043	0.881 ± 0.09	0.915 ± 0.081	0.928 ± 0.078
UniProt P49761|P49761-1|P49761-3	1.317 ± 0.008	1.56 ± 0.035	1.54 ± 0.018	1.43 ± 0.13	1.81 ± 0.23	2.065 ± 0.019
UniProt Q02880-2	1.28 ± 0.061	1.36 ± 0.045	1.57 ± 0.067	1.73 ± 0.13	1.99 ± 0.11	2.07 ± 0.057
UniProt P60228	0.999 ± 0.024	0.999 ± 0.051	1.08 ± 0.035	1.23 ± 0.063	1.34 ± 0.073	1.49 ± 0.12
AKR1A1 (UniProt P14550)	0.989 ± 0.046	0.979 ± 0.047	0.956 ± 0.048	0.959 ± 0.086	0.986 ± 0.059	0.944 ± 0.05
